# From PMC7862700, “An all-to-all approach to the identification of sequence-specific readers for epigenetic DNA modifications on cytosine”
# Key:
# Test in all cases: DAPPL (digital affinity profiling via proximity ligation, sequencing); 10 mM Tris-HCl pH 7.5, 50 mM NaCl, 1 mM DTT, 4% glycerol, room temperature, 30 min; GST-TFs on glutathione beads, 16-mer random dsDNA library, 0.1% formaldehyde crosslink after washing; high values mean tight binding
# Settings in all cases: protein: recombinant; tags: N-terminal GST; dsDNA, one strand shown
# [1] = molecular target: T1, FLI1 (Homo sapiens, UniProt Q01543 1-452)
# T1 sequence: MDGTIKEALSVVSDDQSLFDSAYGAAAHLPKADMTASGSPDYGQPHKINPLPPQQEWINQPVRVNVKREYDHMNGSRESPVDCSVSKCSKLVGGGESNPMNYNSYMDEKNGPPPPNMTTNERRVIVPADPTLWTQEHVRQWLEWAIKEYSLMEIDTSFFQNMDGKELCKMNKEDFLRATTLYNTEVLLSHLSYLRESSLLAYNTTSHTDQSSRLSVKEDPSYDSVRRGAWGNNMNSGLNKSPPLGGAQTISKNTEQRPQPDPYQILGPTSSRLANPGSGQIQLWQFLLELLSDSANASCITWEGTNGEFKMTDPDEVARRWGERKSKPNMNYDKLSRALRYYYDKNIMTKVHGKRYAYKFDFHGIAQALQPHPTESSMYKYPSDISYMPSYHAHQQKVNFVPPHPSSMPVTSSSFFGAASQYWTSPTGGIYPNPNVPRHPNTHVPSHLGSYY
# Summary of the method: (§1)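 Pools were built from human transcription factors expressed in yeast as GST fusions, captured on glutathione beads and DNA-barcoded, along with a tag-only sample. Incubation with 200 nmole of a 16-mer random double-stranded DNA library lasted 30 min at room temperature in Tris/NaCl/DTT/glycerol buffer, and was followed by washing, 0.1% formaldehyde crosslinking, proximity ligation, PCR amplification and Illumina NextSeq500 sequencing. Binding signal is the quotient of each hexamer's read frequency for a factor and its frequency for the tag-only sample.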
# [2] = molecular target: T2, ELK1 (Homo sapiens, UniProt P19419 1-428)
# T2 sequence: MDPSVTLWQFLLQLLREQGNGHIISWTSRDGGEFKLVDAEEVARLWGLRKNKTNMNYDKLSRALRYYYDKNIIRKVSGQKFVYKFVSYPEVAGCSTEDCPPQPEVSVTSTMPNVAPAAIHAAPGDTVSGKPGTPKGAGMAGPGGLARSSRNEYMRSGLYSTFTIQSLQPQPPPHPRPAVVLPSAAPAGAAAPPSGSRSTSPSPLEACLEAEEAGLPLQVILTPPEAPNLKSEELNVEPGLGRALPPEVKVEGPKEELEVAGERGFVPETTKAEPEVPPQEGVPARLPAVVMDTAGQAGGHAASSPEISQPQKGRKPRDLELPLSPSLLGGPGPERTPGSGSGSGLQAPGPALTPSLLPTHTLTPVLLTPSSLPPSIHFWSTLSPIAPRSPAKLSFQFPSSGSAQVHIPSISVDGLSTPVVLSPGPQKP
# Summary of the method: as §1
# [3] = molecular target: T3, GABPA (Homo sapiens, UniProt Q06546 1-454)
# T3 sequence: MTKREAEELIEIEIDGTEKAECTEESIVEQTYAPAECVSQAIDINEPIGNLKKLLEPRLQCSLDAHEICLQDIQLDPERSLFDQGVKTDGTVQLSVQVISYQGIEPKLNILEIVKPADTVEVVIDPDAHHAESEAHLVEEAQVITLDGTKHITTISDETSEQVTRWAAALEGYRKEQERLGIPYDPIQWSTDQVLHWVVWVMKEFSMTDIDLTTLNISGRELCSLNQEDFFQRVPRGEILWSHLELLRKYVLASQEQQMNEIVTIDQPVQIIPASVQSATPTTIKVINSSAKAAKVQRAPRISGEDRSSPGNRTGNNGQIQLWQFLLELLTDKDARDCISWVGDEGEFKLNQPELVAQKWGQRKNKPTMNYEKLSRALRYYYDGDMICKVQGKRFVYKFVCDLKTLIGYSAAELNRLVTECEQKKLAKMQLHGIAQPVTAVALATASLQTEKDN
# Summary of the method: as §1
# [4] = molecular target: T4, ERG (Homo sapiens, UniProt P11308 1-479)
# T4 sequence: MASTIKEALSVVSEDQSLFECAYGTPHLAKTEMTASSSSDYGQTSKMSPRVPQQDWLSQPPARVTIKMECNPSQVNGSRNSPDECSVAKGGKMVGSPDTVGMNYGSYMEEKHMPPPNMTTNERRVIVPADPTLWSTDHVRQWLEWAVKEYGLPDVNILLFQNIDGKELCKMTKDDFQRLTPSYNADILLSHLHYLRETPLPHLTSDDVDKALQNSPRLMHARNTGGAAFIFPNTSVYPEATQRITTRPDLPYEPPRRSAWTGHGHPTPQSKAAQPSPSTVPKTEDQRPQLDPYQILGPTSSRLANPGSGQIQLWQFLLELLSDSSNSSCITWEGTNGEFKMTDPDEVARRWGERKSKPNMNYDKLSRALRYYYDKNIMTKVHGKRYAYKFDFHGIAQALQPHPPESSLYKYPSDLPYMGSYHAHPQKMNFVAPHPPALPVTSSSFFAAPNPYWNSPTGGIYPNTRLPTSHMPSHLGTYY
# Summary of the method: as §1
# [5] = molecular target: ELF1 (Homo sapiens, UniProt P32519 1-619)
# Summary of the method: as §1
# [6] = molecular target: T5, EHF (Homo sapiens, UniProt Q9NZC4 1-300)
# T5 sequence: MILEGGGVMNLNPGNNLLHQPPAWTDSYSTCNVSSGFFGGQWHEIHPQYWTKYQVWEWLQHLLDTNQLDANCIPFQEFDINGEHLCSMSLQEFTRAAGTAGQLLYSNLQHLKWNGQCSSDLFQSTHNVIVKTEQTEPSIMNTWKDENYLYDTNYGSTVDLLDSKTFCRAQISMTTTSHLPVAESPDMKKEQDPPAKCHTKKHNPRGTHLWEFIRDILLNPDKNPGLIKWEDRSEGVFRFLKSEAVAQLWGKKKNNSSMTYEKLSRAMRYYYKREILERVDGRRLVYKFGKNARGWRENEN
# Summary of the method: as §1
# [7] = molecular target: SPI1 (Homo sapiens, UniProt P17947 1-270)
# Summary of the method: as §1
# [8] = molecular target: SPIB (Homo sapiens, UniProt Q01892 1-262)
# Summary of the method: as §1
# [9] = molecular target: T6, ELK3 (Homo sapiens, UniProt P41970 1-407)
# T6 sequence: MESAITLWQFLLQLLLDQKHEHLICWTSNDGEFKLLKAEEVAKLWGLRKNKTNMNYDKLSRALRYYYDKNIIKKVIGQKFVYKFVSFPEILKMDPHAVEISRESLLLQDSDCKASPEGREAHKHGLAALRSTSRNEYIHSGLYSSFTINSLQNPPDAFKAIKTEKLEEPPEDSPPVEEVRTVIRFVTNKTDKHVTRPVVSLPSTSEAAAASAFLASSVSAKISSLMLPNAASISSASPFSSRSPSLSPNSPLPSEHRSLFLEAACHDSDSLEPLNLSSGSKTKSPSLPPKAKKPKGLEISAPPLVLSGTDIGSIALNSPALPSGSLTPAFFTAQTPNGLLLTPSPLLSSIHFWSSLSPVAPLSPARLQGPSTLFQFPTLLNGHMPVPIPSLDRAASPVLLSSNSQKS
# Summary of the method: as §1
# Sequence of SPIB (Q01892 whole entry): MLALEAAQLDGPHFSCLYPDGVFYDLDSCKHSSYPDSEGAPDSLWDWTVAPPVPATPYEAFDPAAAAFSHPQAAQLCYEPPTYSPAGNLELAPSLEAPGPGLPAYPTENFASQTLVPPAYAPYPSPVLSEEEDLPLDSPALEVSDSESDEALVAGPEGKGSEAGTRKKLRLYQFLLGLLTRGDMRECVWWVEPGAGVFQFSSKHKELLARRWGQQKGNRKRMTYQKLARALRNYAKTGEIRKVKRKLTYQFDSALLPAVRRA
# Sequence of ELF1 (P32519 whole entry): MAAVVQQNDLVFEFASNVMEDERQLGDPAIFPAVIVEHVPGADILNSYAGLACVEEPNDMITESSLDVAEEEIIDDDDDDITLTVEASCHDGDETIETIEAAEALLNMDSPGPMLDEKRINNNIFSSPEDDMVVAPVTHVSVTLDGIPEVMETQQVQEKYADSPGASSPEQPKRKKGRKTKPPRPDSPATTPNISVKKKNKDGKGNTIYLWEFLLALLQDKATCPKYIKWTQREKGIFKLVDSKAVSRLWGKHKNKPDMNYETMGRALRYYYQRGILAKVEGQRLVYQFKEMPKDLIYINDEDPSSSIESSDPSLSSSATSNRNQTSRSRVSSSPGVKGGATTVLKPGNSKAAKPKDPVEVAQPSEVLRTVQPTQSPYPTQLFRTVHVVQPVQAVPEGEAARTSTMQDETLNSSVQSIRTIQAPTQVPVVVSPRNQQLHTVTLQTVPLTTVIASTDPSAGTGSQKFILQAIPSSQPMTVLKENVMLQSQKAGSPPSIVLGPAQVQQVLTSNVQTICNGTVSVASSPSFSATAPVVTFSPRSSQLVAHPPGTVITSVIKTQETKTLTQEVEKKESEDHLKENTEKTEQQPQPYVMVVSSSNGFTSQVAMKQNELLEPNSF
sequence,measurement,setting,value
CGGCTT,binding signal,[1],"1.17 fold enrichment (6-mer frequency, TF over GST control)"
same,binding signal,[2],"1.2 fold enrichment (6-mer frequency, TF over GST control)"
same,binding signal,[3],"1.12 fold enrichment (6-mer frequency, TF over GST control)"
same,binding signal,[4],"1.19 fold enrichment (6-mer frequency, TF over GST control)"
same,binding signal,[5],"1.13 fold enrichment (6-mer frequency, TF over GST control)"
same,binding signal,[6],"1.13 fold enrichment (6-mer frequency, TF over GST control)"
same,binding signal,[7],"1.17 fold enrichment (6-mer frequency, TF over GST control)"
same,binding signal,[8],"1.18 fold enrichment (6-mer frequency, TF over GST control)"
same,binding signal,[9],"1.12 fold enrichment (6-mer frequency, TF over GST control)"
